Screens: PubChem, National Center for Advancing Translational Sciences (NCATS)
Methyltransferases: Primary Screen for Target Class Profiling of Small Molecule Inhibitors of Methyltransferases | AID 1745853, 2022 | calls only at 40 µM | purified enzyme, MTase-Glo SAH luminescence; stronger effect = lower value | 25,000 compounds, 3.9% hits; call rule not given here
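Each enzyme was assayed with SAM and its substrate. SAH formation detected by MTase-Glo luminescence; single-point 40 uM screen[…].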
Calls only; i = inactive; + = active, no number; ! = not confirmed by another sample. The full list was thinned out, with hits kept by preference.

SMILES	Methyltransferases
CC(C)C(=O)OC[C@H]1O[C@H](O[C@H]2O[C@H](CO)[C@@H](O)[C@H](O)[C@H]2O)[C@H](O)[C@@H](O)[C@@H]1O	i
C=Cc1cc(O)cc2nc(-c3ccc(O)c(F)c3)oc12	+
Cc1ccc(CNC(=O)C2(C)Cn3c(nc4ccccc43)C(=O)N2Cc2ccc(C)cc2)cc1 (centres undefined)	i
CN1CCN(CCCNC(=O)c2cc3n(n2)CC(C)(C(=O)NCc2ccccc2)N(C)C3=O)CC1 (centres undefined)	i
COc1cc(C(C)=O)ccc1O[C@@H]1O[C@H](CO)[C@@H](O)[C@H](O)[C@H]1O	i
CC1(C)O[C@@]2(C)CC[C@@H]1C[C@@H]2OC1OC(CO)C(O)C(O)C1O (some centres undefined)	+
CCOC(=O)c1cc2n(n1)CC(C)(C(=O)NC1CCCC1)N(Cc1ccc(OC(C)C)cc1)C2=O (centres undefined)	i
Cc1ccc(CN2C(=O)CSc3c(c4ccccc4n3C)C2C(=O)NCc2ccccc2)cc1 (centres undefined)	i
Cn1c(=O)n(C)c2cc(S(=O)(=O)NCc3ccccc3)c(Cl)cc21	i
COC(=O)c1ccc([C@@H]2Nc3ccc(OC)cc3[C@@H]3C=CC[C@@H]32)cc1	i
COc1ccc2cc3n(c2c1)CC(C)(C(=O)NC1CCCCC1)N(Cc1cccc(Cl)c1)C3=O (centres undefined)	i
CCCn1c(=O)c2ccccc2n2c(SCC(=O)NC(C)CC)nnc12 (centres undefined)	i
COc1ncc(-c2ccc3nccc(-c4ccnnc4)c3c2)cc1NS(=O)(=O)c1ccc(F)cc1F	+
CCOCCCNC(=O)CCc1nnc2n(Cc3ccccc3Cl)c(=O)c3ccccc3n12	i
COc1cccc(CCC(=O)N2CCC3(CC2)N=C(c2ccccc2)NO3)c1	i
COc1ccc(CN2C(=O)c3ccc(-c4ccccc4)n3CC2(C)C(=O)NC2CCCCC2)cc1 (centres undefined)	i
Cc1ncoc1C(=O)N1CCC2(CC1)CC(N(Cc1ccccc1)C1CC1)CCO2 (centres undefined)	i
CC(C)(C)c1cc2n(n1)CC(C)(C(=O)NCc1ccccc1)N(Cc1cccc(F)c1)C2=O (centres undefined)	i
CC(C)NC(=O)c1ccc2c(=O)n(C)c3nn(CC(=O)Nc4cccc(F)c4)c(=O)n3c2c1	i
Cc1nc(CN2CCOc3cc([S+](=O)([O-])N(C)C)ccc3C2)cs1	i
CCOC(=O)c1cc2n(n1)CC(C)(C(=O)NCc1ccccc1OC)N(Cc1ccc(SC)cc1)C2=O (centres undefined)	i
C/C=C/c1ccc2c(c1)[C@@H](C)[C@H](c1ccc(O)cc1)O2	+
CCCCN1C(=O)c2cc(C(=O)N3CCN(CCC)CC3)nn2CC1(C)C(=O)NC1CCCC1 (centres undefined)	i
COc1cccc2c1OCCCN(Cc1cn(-c3ccccc3)nn1)C2	i
O=C1c2ccccc2C(=O)c2c(NCCc3ccc(O)cc3)ccc(NCCc3ccc(O)cc3)c21	+
SMILES	Methyltransferases
COc1ccc(-c2oc3ccc(C)cc3c(=O)c2O)cc1OC	+
O=C(Nc1ccc(F)cc1)N1Cc2c(sc3c2CCCC3)-n2cccc2C1c1cccc(F)c1 (centres undefined)	i
CCCc1cc2c(-c3ccccc3)cc(=O)oc2cc1OCc1ccc(C(=O)OC)o1	i
Cn1c(=O)c2ccc(C(=O)NC3CCCC3)cc2n2c(SCC(=O)c3ccccc3)nnc12	i
CC1=CC(=O)C(=C(C)C)CC2C(C)(O)CCC12O (centres undefined)	+
CC1(C(=O)NC2CCCCCC2)Cn2c(ccc2-c2ccco2)C(=O)N1CCc1cccc(Cl)c1 (centres undefined)	i
CC(C)c1ccc(CC(=O)N2CCCc3ncc(C(=O)NCCc4c[nH]c5ccccc45)cc32)cc1	i
COc1ccccc1CCN1C(=O)c2cc(-c3ccccc3)nn2CC1(C)C(=O)NCc1ccccc1 (centres undefined)	i
CN(C)C[C@@H]1CN(Cc2ccccn2)C[C@H]1NC(=O)c1ccc(Cl)s1	i
COCCC(=O)N1CCCN(C(=O)C2CC2)c2ccccc21	i
COc1cc(CC(COC2OC(CO)C(O)C(O)C2O)c2cc(/C=C/CO)cc(OC)c2O)ccc1O (centres undefined)	i
COc1ccc(-c2c(C)nn3c(NCCN4CCOCC4)cc(C)nc23)cc1OC	i
CCc1ccc(C(=O)NC(Cc2c[nH]c3ccccc23)C(=O)OCC(=O)c2ccc(C)cc2)cc1 (centres undefined)	i
CCCc1c(C(C)C)nc(C(C)C)c([C@@H](C)O)c1-c1ccc(F)cc1O	i
CCOC(=O)c1cc2n(n1)CC(C)(C(=O)NCc1ccc(Cl)cc1)N(Cc1ccc(C)o1)C2=O (centres undefined)	i
NCc1c[nH]c(=S)n1[C@@H]1CCc2c(F)cc(F)cc2C1	i
Oc1cc2c(cc1O)C(c1ccccc1)CNCC2 (centres undefined)	+
Cc1noc(C)c1-c1cc(-c2ccncc2)cn2cncc12	i
CNC(=O)[C@@H]1CN(C(=O)Cc2cc(C)no2)C[C@H]1COC	i
COc1ccc(-c2cc3n(n2)CC(C)(C(=O)NCc2ccccc2OC)N(Cc2ccccc2OC)C3=O)cc1 (centres undefined)	i
COc1ccc(CCNC(=O)c2ccc3nnc(C4CC4)n3c2)cc1	i
Cn1cc(CN2CCCCCNC(=O)[C@@H]3CCC[C@@H]32)c2ccccc21	i
CC(=O)Nc1c2n(c3ccccc13)CC(C)(C(=O)NC1CCCCCC1)N(C1CCC(C)CC1)C2=O (centres undefined)	i
CCOc1ccc(NC(=O)c2ncn3c2C(=O)N(C2CC2)C(C)(C(=O)NCc2ccccc2OC)C3)cc1 (centres undefined)	i
C/C(=C\CCC(C)(C)O)CCO[C@@H]1O[C@H](CO[C@@H]2O[C@@H](C)[C@H](O)[C@@H](O)[C@H]2O)[C@@H](O)[C@H](O)[C@H]1O	i
SMILES	Methyltransferases
CCCCc1cc(C[C@H]2CNCC[C@H]2CC(=O)N2CCC(Cc3ccccc3)CC2)no1	i
O=C(N[C@H](c1ccccc1)C1CC(O)C1)c1ccc(-n2cccn2)cc1 (some centres undefined)	i
CCN(CC)Cc1ccc2cc(COC(=O)Nc3ccc(C(=O)NO)cc3)ccc2c1	+!
CC(C)c1ccc(NS(=O)(=O)c2ccc3[nH]c4c(c3c2)CCCC4)cc1	i
C=C1C(=O)OC2C1CCC1(C)C(O)CC=C(C)C21 (centres undefined)	+
Cc1ccccc1CSc1nnc2n(C)c(=O)c3ccc(C(=O)NC4CCCCC4)cc3n12	i
Cc1ccc(Cn2nc3n(Cc4ccc(C)cc4)c(=O)c4ccccc4n3c2=O)cc1	i
Cc1cc2c(cc3n2CC(C)(C(=O)NC2CCCCCCC2)N(C2CCCC2)C3=O)o1 (centres undefined)	i
CN1CCC(c2cn(C)c3ccc(OS(=O)(=O)c4c(F)cccc4F)cc23)CC1	i
COC(=O)c1ncn2c1C(=O)N(C1CC1)C(C)(C(=O)NCCCOC(C)C)C2 (centres undefined)	i
